Screening results deposited in PubChem by National Center for Advancing Translational Sciences (NCATS).
Sampled rows, rich in hits. Any-hit rate of the full collection: about 2%.
PKM2 act: PKM2 (human) enzyme activation; P14618; purified PKM2, Kinase-Glo ATP luminescence, activation; response scale: 0% is enzyme alone, no compound; Potency, µM (titrated, usually from 57.5 µM), usual class: activators; 260,000 tested, 0.34% active; AID 1631; also: nearly all actives have a fitted effect of over 55% in size
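Purified hPK-M2 (>95%) run at intermediate activity with 0.1 mM ADP and 0.5 mM PEP in 50 mM imidazole pH 7.2, KCl, MgCl2; 1 h room temperature. ATP formed read by Kinase-Glo luminescence; normalized to uninhibited and no-enzyme controls.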
NPSR antagonist: antagonists of human neuropeptide S receptor cAMP signaling. Q6W5P4. Potency, µM (doses to about 38.3 µM), usual class: inhibitors. AID 1461. 220,000 tested, 1% active. CHO-NPSR cells, cAMP TR-FRET, antagonist mode; also: nearly all actives have a fitted effect of over 50% in size
Target sequence (Q6W5P4 whole entry, looked up): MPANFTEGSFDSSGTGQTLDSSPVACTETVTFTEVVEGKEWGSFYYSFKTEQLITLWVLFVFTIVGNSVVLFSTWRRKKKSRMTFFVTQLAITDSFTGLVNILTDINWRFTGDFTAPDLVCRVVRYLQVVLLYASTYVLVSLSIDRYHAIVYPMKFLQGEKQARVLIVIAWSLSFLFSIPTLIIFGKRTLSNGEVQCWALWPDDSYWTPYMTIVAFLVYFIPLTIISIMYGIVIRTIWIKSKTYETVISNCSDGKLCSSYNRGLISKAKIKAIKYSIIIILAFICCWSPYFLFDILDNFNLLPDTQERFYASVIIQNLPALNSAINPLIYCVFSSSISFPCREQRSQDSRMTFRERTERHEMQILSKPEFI
ClpP mod: qHTS Assay for Activators of ClpP. Potency, µM (doses to about 57.5 µM). 340,000 tested, 1.9% active. AID 651965, 2013. purified B. subtilis ClpP, FRET peptide cleavage, 20 min. ATP-dependent Clp protease proteolytic subunit (Bacillus subtilis (strain 168)), P80244; active = well fitted falling curve with a large enough effect; inconclusive = small, poorly fitted or top-dose-only effect; inactive = no such curve, though single readings can be large or run the other way; also: the source files actives as falling curves though it sought activators and does not explain the sign; nearly all actives have a fitted effect of over 65% in size
Target sequence (P80244 whole entry, looked up): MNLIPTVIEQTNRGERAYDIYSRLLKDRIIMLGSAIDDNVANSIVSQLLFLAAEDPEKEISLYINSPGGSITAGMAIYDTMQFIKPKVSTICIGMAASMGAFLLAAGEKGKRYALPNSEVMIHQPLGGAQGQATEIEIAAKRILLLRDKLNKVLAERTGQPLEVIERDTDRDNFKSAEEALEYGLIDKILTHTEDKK
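ClpP 10 microg/mL final, pH 8 Tris/KCl buffer with BSA, glycerol, Tween-20; compound pinned in; FRET-FV substrate; RT 20 min; Ex320/Em430; ΔFRET vs ADEP 5.8 microM, DMSO, no enzyme.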
IL-2 act: activators of IL-2; AID 652025; activation, % (series mostly up to about 46 µM); 360,000 tested, 0.065% active; IL-2 activation reporter assay, cell-based qHTS; stimulated with anti-CD3/CD4/CD28 beads; in transgenic mouse T cells; in the data active = activation above about 50%; inconclusive = mostly about 30% to 49%
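Readout is EGFP and DsRed signal by fluorescent plate cytometry after 18 h at 37 degrees C. Transgenic mouse T cells (750/well) received compound for 60 min before bead stimulation (anti-CD3, anti-CD4, anti-CD28); memory T cells served as non-tolerant control.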
ClpP inh valid: Bacillus subtilis ClpP inhibition, validated hit. 470 tested, 40% active. Potency, µM (doses to about 57.5 µM), hits mostly inhibitors. purified B. subtilis ClpP, FRET-FV substrate cleavage, 20 min. shares compounds with ClpP mod; also: nearly all actives have a fitted effect of over 70% in size
Numbers stand for hits; n = inactive; u = inconclusive; x = no result given; ! = not confirmed by another sample; [ ] = remark or other dose. Unless noted, calls follow the shape of the dose curve; as a rule, active = well fitted curve in the direction sought with a large enough effect; inconclusive = small, poorly fitted or top-dose-only effect, or another doubt; inactive = no such curve, though single readings can be large; an effect the other way counts as inactive or inconclusive.

SMILES	PKM2 act	NPSR antagonist	ClpP mod	IL-2 act	ClpP inh valid
CC(C)CCNC(=O)COc1ccc2c(c1)C(=O)CC(C)(C)O2	n	n	28µM	n	15µM
COc1ccc(NC(=S)N(CCO)Cc2cc3c(C)cc(C)cc3[nH]c2=O)cc1	n	n	n	n	x
O=C(Nc1cccc(-c2cn3ccccc3n2)c1)c1cc2ccccc2oc1=O	n	n	n	n	n
Cc1ccc2oc(-c3ccc(NC(=O)c4ccc5c(c4)OCO5)cc3)nc2c1	n	n	3.2µM	n	12µM
O=C(Nc1ccc(F)cc1F)c1cc2nc3c(c(C(F)(F)F)n2n1)CCCC3	n	n	n	n	x
COc1ccc2cc(C(=O)NCc3ccco3)c(=O)oc2c1	n	n	10µM	n	22µM
CN(C)S(=O)(=O)c1ccc(C(=O)Nc2nc(-c3cc4ccccc4o3)cs2)cc1	n	n	n	n	n
Nc1ncnc2oc(-c3ccco3)c(-c3ccco3)c12	u	n	8.9µM	n	22µM
COC(=O)CCC(=O)NNC(=O)Cc1ccccc1	n	n	x	n	x
O=C(c1cnn(C(=O)c2ccccc2)c1)c1ccccc1O	n	n	n	n	n
CC(C)CC(NC(=O)C1CCC(C)CC1)C(=O)Nc1ccccn1 (stereo not drawn)	n	n[7.67 µM]	n	n	x
CCc1ccc2oc(C(=O)Nc3cc(Cl)ccc3OC)cc(=O)c2c1	x	x	n	x	x
CCOc1ccccc1CNC(=O)c1cnc2sc(N3CCCC3)nn2c1=O	x	x	7.9µM	x	n
O=C(NCCSc1c(-c2ccccc2)[nH]c2ccccc12)c1cc2ccccc2oc1=O	n	n	n	n	n
CC(C)CNC(=O)NC1C(NC(=O)NCC(C)C)N(C)C(=O)N1C (stereo not drawn)	n	n	n	n	n
COc1ccc(CCNC(=O)C(=O)c2c(C)[nH]c3ccccc23)cc1	x	x	n	n	x
Cc1ccc2oc(-c3ccc(NC(=O)CC(C)C)cc3)nc2c1	n	n	8.9µM	n	u
CCN(CC)CCCC(C)n1c(-c2ccccc2)nc2c(NCCOC)nc(C)nc21 (stereo not drawn)	n	x	x	x	x
CCN(CC)CCCNC(=O)c1ccccc1C	n	n	n	n	x
COc1ccc2cc(C(=O)NC3CCCCC3)c(=O)oc2c1	n	n	2.2µM	n	22µM
O=C(Nc1cccc(Cl)c1)c1nc[nH]c1C(=O)NCc1ccccc1	x	x	n	n	u
Cc1ccc(Cl)cc1NC(=O)CCc1c(C)nc2c3cccnc3nn2c1C	x	x	3.5µM	x	19µM
O=c1ccc(-c2ccc(S(=O)(=O)N3CCCCC3)o2)n[nH]1	x	x	n	n	x
COc1ccccc1NC(=O)CN1CCCCC1	n	n	4µM	n	n
Cc1ccccc1N(CC(=O)Nc1ccc(S(=O)(=O)N2CCOCC2)cc1)S(C)(=O)=O	n	n	n	n	n
SMILES	PKM2 act	NPSR antagonist	ClpP mod	IL-2 act	ClpP inh valid
Cc1ccc2nc(C(Cl)(Cl)Cl)nc(N/N=C/c3ccc([N+](=O)[O-])cc3)c2c1	x	x	x	n	x
C=CCOc1c(CNc2ncn[nH]2)cccc1OCC	n	n	n	n	x
O=C(Nc1ccc(Br)cc1)c1cc(-c2cccs2)nc2ccccc12	x	x	n	x	24µM
CCCCCn1cc2c(c1-c1ccc(Cl)cc1)c(=O)n(C)c(=O)n2C	x	x	10µM	x	u
Cc1ccc2nc(-c3ccco3)c(Nc3ccccc3)n2c1	n	n	3.2µM!	n	u
O=C(NCc1ccco1)c1cc2ccc(O)cc2oc1=O	n	n	n	n	x
Cc1ccc(Nc2nc(OC(C(F)(F)F)C(F)(F)F)nc(N3CCOCC3)n2)cc1	n	u	n	n	x
CC1=C(C(=O)Nc2ccccc2)C(c2ccc(C)cc2)N=C(Nc2nc3ccccc3o2)N1 (stereo not drawn)	n	n	5µM	n	24µM
COc1cccc(N2CCN(c3ncnc4c3c(-c3ccccc3)cn4-c3cccc(C(F)(F)F)c3)CC2)c1	x	x	4µM	x	22µM
CCOC(=O)CSc1nnc2c(n1)C1(C)CCC2C1(C)C (stereo not drawn)	n	n	n	n	x
COc1c(C)cc(C(=O)C2CCCN(S(=O)(=O)N(C)C)C2)cc1C (stereo not drawn)	n	x	2.8µM	n	n
CCOc1ccc2[nH]c(=O)c(CN(Cc3ccco3)Cc3nnnn3Cc3ccccc3)cc2c1	n	n	u	n	x
COCCCNC(=O)CC(NS(=O)(=O)c1ccc(C)cc1)c1ccco1 (stereo not drawn)	n	n	3.2µM	n	n
Cc1ccc2cc(CN(C)S(C)(=O)=O)c(=O)[nH]c2c1	n	n	x	n	x
CCOc1cc(C(=O)Nc2ccc(-c3nc4cc(C)ccc4o3)cc2)cc(OCC)c1OCC	x	x	3.2µM	x	31µM
CC(NC(=O)C1CCN(S(=O)(=O)c2ccc(F)cc2)CC1)c1ccccc1 (stereo not drawn)	x	x	u	x	n
CCCCC(=O)NC1(C(F)(F)F)C(=O)Nc2c1c(=O)[nH]c(=O)n2-c1ccc(F)cc1 (stereo not drawn)	x	x	n	x	x
CCOc1ccc(NC(=O)c2cc3c(-c4ccccc4F)nn(C)c3s2)cc1	x	x	n	x	u
Cc1ccc(C(=O)N2CCN(Cc3ccc4c(c3)OCO4)CC2)cc1[N+](=O)[O-]	n	n	x	n	x
CNc1nnc(-c2cccc(N(C)C)c2)s1	n	n	n	n	n
O=c1oc2ccc3ccccc3c2cc1-c1nc2ccccc2o1	x	x	2.5µM	n	n
c1ccc(C2Nc3ccccc3-c3nc4ccccc4n32)nc1 (stereo not drawn)	n	n	7.1µM	n	19µM
COc1cc2ccccc2cc1C(=O)NCC(c1cccs1)N(C)C (stereo not drawn)	n	n	3.2µM	n	u
CN(CC(=O)NCc1cccs1)S(=O)(=O)c1cccc2cccnc12	n	n	n	n	x
Cc1c(C)c2ccc(OCC(=O)Nc3ccc(N4CCC(C)CC4)cc3)cc2oc1=O	x	x	n	n	n
SMILES	PKM2 act	NPSR antagonist	ClpP mod	IL-2 act	ClpP inh valid
CCC(C)c1ccc2oc(-c3ccc(NC(=O)c4ncn[nH]4)cc3)nc2c1 (stereo not drawn)	n	n	10µM	n	22µM
Cn1cc(CN2CCN(c3ncccn3)CC2)c(-c2cccc(Cl)c2)n1	n	n	n	n	n
COc1ccc(-c2[nH]nc3c2C(c2ccccc2OC(=O)N2CCOCC2)C(C#N)=C(N)O3)cc1 (stereo not drawn)	n	n	n	n	x
COc1ccc2c(c1)c(C(O)CN1CCC(Cc3ccccc3)CC1)c(C)n2C (stereo not drawn)	n	n	n	n	x
Cc1ccc(S(=O)(=O)/N=C2/C=C(Sc3ncn[nH]3)C(=O)c3ccccc32)c(C)c1	n	n	x	x	x
Cc1cc(C)n2c(SCCC(C)C)nnc2n1	n	n	n	n	x
COc1ccc(C(CNC(=O)CSc2ccc(Br)cc2)N2CCOCC2)cc1 (stereo not drawn)	x	x	x	n	x
CCCOc1ccc(C(=O)Nc2ccc3oc(-c4ccc(N(C)C)cc4)nc3c2)cc1	x	x	1.3µM	x	n
COc1c(C)cccc1C(=O)Nc1ccc(-c2nc3ccccc3s2)c(Cl)c1	x	x	7.9µM	x	n
COc1ccc(S(=O)(=O)N(C)c2ccc(C(=O)N3CCOCC3)cc2)cc1	n	n	2.2µM	n	n
COc1ccc(CCNC(=O)Cn2c(-c3cccs3)cc3cc(F)ccc32)cc1OC	x	x	n	x	x
